Records with an inconclusive call do not appear. A call without a number means that no potency is given here. The source holds several records for some structures; these can differ, active in one and inactive in another. Calls of active or inactive are those of the source. Calls come from the whole dose curve.
Potency is the fitted concentration of half-maximal effect.

Thyrotropin receptor (Homo sapiens), sequence (P16473 whole entry, looked up): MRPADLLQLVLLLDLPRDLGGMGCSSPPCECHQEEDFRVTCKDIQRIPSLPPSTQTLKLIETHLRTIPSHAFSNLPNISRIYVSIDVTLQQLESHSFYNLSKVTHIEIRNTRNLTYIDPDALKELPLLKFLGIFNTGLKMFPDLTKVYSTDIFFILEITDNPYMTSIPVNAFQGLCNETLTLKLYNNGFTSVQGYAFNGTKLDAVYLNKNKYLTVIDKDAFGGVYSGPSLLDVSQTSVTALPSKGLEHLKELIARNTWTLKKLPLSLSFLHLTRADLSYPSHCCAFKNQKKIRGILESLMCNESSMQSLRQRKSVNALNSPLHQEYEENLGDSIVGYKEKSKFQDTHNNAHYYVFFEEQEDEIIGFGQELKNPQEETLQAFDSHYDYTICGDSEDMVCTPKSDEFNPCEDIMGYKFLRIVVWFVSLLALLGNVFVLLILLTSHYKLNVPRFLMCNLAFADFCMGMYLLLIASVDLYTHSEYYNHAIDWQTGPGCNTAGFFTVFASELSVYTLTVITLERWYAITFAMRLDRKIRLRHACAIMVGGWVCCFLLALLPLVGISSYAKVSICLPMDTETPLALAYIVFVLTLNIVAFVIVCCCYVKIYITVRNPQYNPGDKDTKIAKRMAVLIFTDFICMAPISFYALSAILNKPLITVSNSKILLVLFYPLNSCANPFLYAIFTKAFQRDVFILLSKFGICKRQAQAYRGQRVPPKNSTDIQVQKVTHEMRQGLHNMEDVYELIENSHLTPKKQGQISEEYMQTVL

The target in the experiment is Thyrotropin receptor (Homo sapiens) (UniProt P16473). The experiment in a line: qHTS assay to identify small molecule agonists of the thyroid stimulating hormone receptor (TSHR) signaling pathway (AID 1224843). Note: nearly all actives have a fitted effect of over 45% in size. The conditions noted are these: TSHR-HEK293 cells, cAMP HTRF, agonist mode, 30 min; series mostly up to 92.4 µM. From the text:
National Center for Advancing Translational Sciences [NCATS]
NIH Chemical Genomics Center [NCGC]
U.S. Environmental Protection Agency [EPA]
National Institutes of Environmental Health Sciences [NIEHS]
National Toxicology Program [NTP]
U.S. Food and Drug Administration [FDA]
TSHR is the receptor for thyrotropin (thyroid stimulating hormone or TSH), a member of the glycoprotein hormone family. TSH is released by the anterior pituitary gland and is the main regulator of thyroid gland growth and development. Upon binding circulating thyrotropin, a G-protein signal cascade activates adenylyl cyclase and […] cAMP concentration is increased. cAMP is a key second messenger involved extensively in cellular signal transduction pathways associated with the majority of G-protein coupled receptors (GPCRs). The activation of these GPCRs by neurotransmitters, lipids, nucleotides, peptides and hormones results in the activation or the inhibition of plasma membrane-bound adenylate cyclase through heterotrimeric G-proteins. A cell-based TSHR assay was used to screen the Tox21 10K library for compounds that can modulate TSHR in agonist mode.
Tox21 Assay Protocol Summary:
TSHR-Hek293 cells were dispensed at 800 cells/4uL/well in 1536-well white plates using a Multidrop dispenser. […] The plates were incubated at room temperature for 30 min. 2.5 ul/well of cAMP-d2 and 2.5ul/well of anti-cAMP-cryptate was added respectively into the assay plates using a Flying Reagent Dispenser. After 1 hr incubation at room temperature, the fluorescence intensity in the plates was measured using an Envision plate reader. Each test compound was measured at 15 concentrations and in triplicates.
On the technique in general: Quantitative high-throughput screening tests each substance at several concentrations.
With `Cl[C@H]1OCCO[C@@H]1Cl`, the Potency result is “inactive”. Regarding `Nc1cc(Cl)cc(Cl)c1`, the Potency result is “inactive”.

As for `Cc1ccccc1N`, the Potency was 1.08 µM (active) and inactive. In the case of `Cc1cccc(N)c1C`, the Potency result was “inactive”. Regarding `COC(C)(C)CCCC(C)C/C=C/C(C)=C/C(=O)OC(C)C` (stereo not given), the Potency result was “inactive”. Regarding `O=C(O)COc1ccccc1`, the Potency result was “inactive”. The value for `CNC(=O)O/N=C(\SC)C(=O)N(C)C` was “inactive”. As for `Oc1c(Br)cc(Br)cc1Br`, the entry is “inactive”; as for `CC(=O)C1CCOC1=O` (stereo not given), “inactive”. On to `OC[C@@H](O)[C@H]1O[C@@H]2O[C@H](C(Cl)(Cl)Cl)O[C@@H]2[C@H]1O`, for which the Potency result was “inactive”. The value for `CCOC(=O)CC(SP(=O)(OC)OC)C(=O)OCC` (stereo not given) was “inactive”. On to `O=[N+]([O-])c1cc([As](=O)(O)O)ccc1O`, for which the Potency entry is “inactive”. As for `C=CCN=C=S`, the entry is “inactive”; as for `CN(C)C(=O)Nc1cccc(C(F)(F)F)c1`, “inactive”. As to `O=C(O)c1cc(Oc2ccc(C(F)(F)F)cc2Cl)ccc1[N+](=O)[O-]`, the Potency entry was “inactive”. For `O=P1(NCCCl)OCCCN1CCCl` (stereo not given), the Potency entry was “inactive”.

Regarding `CSc1nnc(C(C)(C)C)c(=O)n1N`, the Potency entry is “inactive”. As to `CC(=O)/C=C/c1ccccc1`, the Potency result is “inactive”. As for `C=C(C)C(=O)OCC(CC)CCCC` (stereo not given), the entry is “inactive”; as for `CCOP(=S)(OCC)Oc1ccc([N+](=O)[O-])cc1`, “inactive”. In the case of `FC(F)(F)c1ccc(Cl)cc1`, the Potency entry was “inactive”.

In the case of `O=[N+]([O-])c1ccc(Cl)c(Cl)c1`, the Potency result is “inactive”.

With `O=C(O)CCCc1ccc(N(CCCl)CCCl)cc1`, the Potency result was “inactive”. As for `CNC(=O)O/N=C/C(C)(C)S(C)=O` (stereo not given), the entry is “inactive”; as for `O=[N+]([O-])c1ccc(Cl)cc1`, “inactive”; as for `OCc1ccco1`, “inactive”. As for `CC[N+](=O)[O-]`, the entry is “inactive”; as for `Clc1cnc(Oc2ccc(Oc3ncc(Cl)cc3Cl)cc2)c(Cl)c1`, “inactive”.

On to `CNCC(O)c1ccc(O)cc1` (stereo not given), for which the Potency result was “inactive”. Regarding `O=C(O)C1C(C(=O)O)C2(Cl)C(Cl)=C(Cl)C1(Cl)C2(Cl)Cl` (stereo not given), the Potency result was “inactive”. Turning to `Nc1nc(N)nc(NC2CC2)n1`, the Potency result was “inactive”.

Turning to `CN(C)NC(=O)CCC(=O)O`, the Potency result was “inactive”.

Take `c1ccc2c(c1)CCCC2`: the Potency result was “inactive”. Consider `CCOP(=S)(OCC)Oc1cc(C)nc(C(C)C)n1`, for which the Potency entry was “inactive”. In the case of `CCSC(=O)N1CCCCCC1`, the Potency result is “inactive”. As for `Nc1cccc(Cl)c1`, the entry is “inactive”; as for `C=CC(=O)OCCCCCC(C)C`, “inactive”.

As to `Cl/C=C/Cl`, the Potency result is “inactive”.

With `N#Cc1ccccn1`, the Potency entry is “inactive”.

In the case of `Nc1ncc([N+](=O)[O-])s1`, the Potency entry is “inactive”.

The record behind these values is PubChem BioAssay (Tox21).
